RORg inh = inhibitors of mouse ROR gamma transcriptional activity. 310,000 compounds, 5.4% hits. Potency, µM (titrated, usually from 53.6 µM), without a hit: at the top dose activity change, negative = inhibition, most hits filed as inhibitors. Drosophila S2 Gal4-RORgamma UAS-luciferase reporter, 20 h. AID 2551; further: nearly all actives have a fitted effect of over 60% in size
Target sequence (P51450 whole entry, looked up, the tested form may be a part): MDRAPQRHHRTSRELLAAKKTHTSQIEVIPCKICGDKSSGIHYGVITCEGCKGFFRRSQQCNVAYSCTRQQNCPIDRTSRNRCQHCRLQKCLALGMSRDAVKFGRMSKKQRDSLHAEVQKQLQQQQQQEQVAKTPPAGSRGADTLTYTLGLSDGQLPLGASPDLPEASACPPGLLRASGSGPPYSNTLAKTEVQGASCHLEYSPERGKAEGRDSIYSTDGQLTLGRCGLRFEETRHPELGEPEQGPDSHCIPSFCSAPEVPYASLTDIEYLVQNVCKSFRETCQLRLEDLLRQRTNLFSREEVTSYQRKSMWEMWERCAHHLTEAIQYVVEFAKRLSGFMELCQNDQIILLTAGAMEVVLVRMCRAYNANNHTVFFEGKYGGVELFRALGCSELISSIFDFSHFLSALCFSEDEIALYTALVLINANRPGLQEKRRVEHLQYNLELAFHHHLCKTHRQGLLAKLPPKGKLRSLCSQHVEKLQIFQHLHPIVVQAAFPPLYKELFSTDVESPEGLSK
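Schneider cells (Drosophila), stable Gal4 DBD–ROR gamma + UAS-luc; 1 hr cmpd preincubation; Cu2+ induction 700 uM final; 20 hr ambient; luminescence.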
DT40 TDP1 no CPT = qHTS for Inhibitors of human tyrosyl-DNA phosphodiesterase 1 (TDP1): qHTS in cells in absence of CPT. AID 686978, 2013. Potency, µM (highest dose often 46.2 µM), without a hit: top-dose activity change, negative = growth inhibition, usual class: inhibitors. 420,000 compounds, 15% hits. DT40 Tdp1-/- hTDP1 cells, no CPT, ATP luminescence, 48 h; further: nearly all actives have a fitted effect of over 55% in size
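Growth of hTDP1-complemented DT40 Tdp1-knockout cells is measured by ATP luminescence after at least 48 hr compound exposure at 37 °C, with DMSO substituting for the 20 nM CPT used in the parallel screen.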
TDP1 inh = TDP1 (human) enzyme inhibition; 350,000 compounds, 0.28% hits; Q9NUW8; recombinant TDP1, AlphaScreen DNA substrate cleavage; AID 485290; Potency, µM (highest dose often 130 µM), for inactives: top-dose activity change, negative = inhibition, actives largely listed as inhibitors; further: nearly all actives have a fitted effect of over 40% in size
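E. coli-derived human Tdp1, 1 nM final. Cpd preinc 15 min RT; substrate 15 nM final, 5 min RT; AS bead mix 10 ug/ml final, 10 min RT. Signal loss = tyrosine-FITC cleavage. No-enzyme wells = max signal.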
DT40 TDP1 CPT = growth inhibition of DT40 Tdp1-/-;hTDP1 cells with camptothecin (screen for TDP1 inhibitors); chicken DT40 Tdp1-/-;hTDP1 cells + 20 nM CPT, ATP luminescence, 48 h; Potency, µM (series often up to 46.2 µM), for the others: top-dose activity change, negative = growth inhibition, actives largely listed as inhibitors; 420,000 compounds, 12% hits; AID 686979; further: nearly all actives have a fitted effect of over 55% in size
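Cell growth measured by CellTiter-Glo luminescence after a minimum 48 h, 37 C compound exposure with 20 nM CPT in Tdp1-knockout DT40 cells stably expressing hTDP1, seeded 400/well; qHTS titration format.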
VP16 counter = Gal4-VP16 reporter inhibition counter-screen; AID 2546; Potency, µM (titrated, usually from 53.6 µM), without a hit: at the highest dose activity, negative = inhibition, usual class: inhibitors; 310,000 compounds, 3.5% hits; Drosophila S2 Gal4-VP16 UAS-luciferase, luminescence, 20 h;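 further: Gal4-VP16 expression switched on by copper sulfate through the metallothionein promoter; nearly all actives have a fitted effect of over 50% in size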
Starred values were filed as active, the others as inactive; ? = inconclusive; . = no result shown; [ ] = another dose, or the depositor's remark. A selection: hits, their analogues and other compounds. The true share with any hit is near 19%. The call rests on the fitted dose curve; in most records, active means well fitted curve in the direction sought with a large enough effect; inconclusive means small, poorly fitted or top-dose-only effect, or another doubt; inactive means no such curve, though single readings can be large; an effect the other way counts as inactive or inconclusive. On the % scale 0 is the no-effect control and ±100 the full control effect; potency means the concentration at half of the fitted maximal effect.

SMILES	RORg inh	DT40 TDP1 no CPT	TDP1 inh	DT40 TDP1 CPT	VP16 counter
Cc1ccc(SCC(=O)OCC(=O)N(C)CC(=O)Nc2ccc(F)cc2)cc1C	.	-2%	-4%	7%	.
CSc1ncc(Cl)c(C(=O)Nc2nnc(SC/C=C/c3ccccc3)s2)n1	2%	-8%	9%	-9%	-14%
CCC(=O)Nc1cccc(C(=O)/C=C/c2cc(Br)ccc2OC)c1	11µM*	4.1µM*	7%	2.9µM*	?
Cc1cc(-c2nnc(SCC(=O)Nc3nc(-c4ccc(Cl)cc4)cs3)o2)no1	14µM*	0%	.	?	?
C=CCN(CC=C)C(=S)NC(=O)/C=C/c1ccccc1	14µM*	23µM*	0%	?	-27%
O=C(COc1ccc2c(-c3ccccc3)cc(=O)oc2c1)NCCCn1ccnc1	29%	?	.	18µM*	-3%
NC(N)=N/N=C(\N=Nc1ccccc1)c1ccc(Cl)cc1	.	13µM*	.	13µM*	.
Cc1nc(N[C@@H](Cc2ccccc2)C(=O)O)c2oc3ccccc3c2n1	11%	-27%	5%	-30%	-8%
COc1ccc(CN(C(=O)Cc2cccs2)C(C(=O)NC2CCCC2)c2ccncc2)cc1 (centres undefined)	22%	?	2%	?	-4%
CCN(CC)CCN=CC1=C(O)CNC1=O	-20%	1%	-14%	-17%	2%
C[C@H]1CN([C@@H](C)CO)C(=O)Cc2cc(NC(=O)Nc3ccccc3)ccc2O[C@H]1CN(C)Cc1ccccc1	.	21µM*	.	21µM*	.
O=C(CC12CC3CC(CC(C3)C1)C2)Nc1cccc2ncccc12	5%	?	0%	?	10%
O=C(N/N=C/c1ccccc1O)C(=O)N1CCCCCC1	13µM*	?	5%	?	13µM*
CC(Oc1cc2oc(=O)c3c(c2cc1Cl)CCCC3)C(=O)NCCN1CCOCC1 (centres undefined)	15%	13µM*	2%	?	-5%
C1=C(CCNc2ncnc3c2[nH]c2ccccc23)CCCC1	7.9µM*	0.41µM*	7%	0.73µM*	0.71µM*
O=C(NC1CCCCC1)NC1CC2CCC(C1)N2C(=O)NC1CCCCC1 (centres undefined)	5%	.	2%	.	3%
COc1cccc(C(=O)Oc2ccccc2/C=C\C(=O)c2cc3ccccc3o2)c1	?	4.6µM*	-8%	6.5µM*	?
CC1CCN(S(=O)(=O)c2cc([N+](=O)[O-])ccc2Cl)CC1	-12%	?	3%	-17%	-22%
CCOc1ccc2nc(N3CCCC(C(=O)NCC4CCCO4)C3)sc2c1 (centres undefined)	-12%	-16%	.	-27%	-10%
COc1ccc(NC(=O)Cc2noc3ccc(C)cc23)cc1Cl	.	?	5%	?	.
CC1=NN(C(N)=S)C(=O)C1N=Nc1cccc(C)c1 (centres undefined)	6%	5.8µM*	.	3.3µM*	0%
CCCn1c(CNc2ccc(Br)cc2)nc2ccccc21	?	?	7%	23µM*	?
Cc1ccc(OCC(=O)N/N=C\c2c(C)n(C)c3ccccc23)c([N+](=O)[O-])c1	24%	18µM*	2%	?	1%
Cc1cc(Cl)ccc1NC(=O)COC(=O)c1cc([N+](=O)[O-])ccc1N1CCOCC1	.	?	0%	-11%	.
COc1ccc(O)c(/C=N/NC(=S)Nc2cccc(S(=O)(=O)N(C)C)c2)c1	?	6.5µM*	3%	6.5µM*	?
SMILES	RORg inh	DT40 TDP1 no CPT	TDP1 inh	DT40 TDP1 CPT	VP16 counter
CC(=O)Nc1ccc2c(c1)Cc1c-2cc(Cl)c(NC(C)=O)c1Cl	.	-11%	.	9%	.
COc1ccc(N(C(=O)c2ccncc2)S(=O)(=O)c2ccc3c4c(cccc24)C(=O)N3C)cc1	-40%	?	-5%	18µM*	?
Cc1ccccc1CN1C(=O)C2(c3ccccc31)N(c1ccccc1)C(=O)CS2(=O)=O (centres undefined)	.	-16%	2%	-22%	.
CC[C@@H]1Cc2[nH][nH]c(=O)c2[C@@H](c2ccc(F)cc2)O1	.	?	.	2%	.
COc1cc(Cl)c(NS(=O)(=O)c2ccc3c(c2)CC(C)N3C(=O)C2CCC2)c(OC)c1 (centres undefined)	.	5.8µM*	9%	6.5µM*	.
O=S(=O)(Nc1cccc(-c2ccc(N3CCCC3)nn2)c1)c1cc(F)ccc1F	.	-20%	-1%	-1%	.
O=C(CSc1nnc(-c2ccc3c(c2)OCO3)n1-c1ccccc1)c1ccccc1	-8%	23µM*	5%	16µM*	-18%
CC(NC(=O)c1ccc2c(c1)CCN2S(=O)(=O)c1ccc(Cl)cc1)c1ccccc1 (centres undefined)	.	?	0%	12µM*	.
O=C(Cn1nnc(-c2ccc(Cl)cc2)n1)NCCC1=CCCCC1	11%	-9%	3%	-14%	2%
COc1cc2[nH]c(=S)nc(NCc3cccnc3)c2cc1OC	1%	7%	.	-11%	-6%
COCc1nc2ccccc2n1CCc1ccccc1	11µM*	?	7%	-22%	?
COC(=O)c1ccc2nc(-c3ccc(Cl)cc3)c(CC3CCCCC3)n2c1	.	4.1µM*	.	8.2µM*	.
Cc1cc[n+](-c2[nH]c(=O)sc2/C=N/N=C(\[O-])c2ccccc2)cc1	2%	1%	40µM*	1%	5%
CCn1ncc(Cl)c1C(=O)NC(=S)Nc1c(C)cc(C)cc1[N+](=O)[O-]	1.3µM*	23µM*	3%	?	13µM*
COc1ccc(C(=O)Nc2cccnc2Cl)cc1OC	-9%	13%	.	2%	2%
CCOC(=O)C1CC2=C(CCCC2=O)NC1=O (centres undefined)	.	-11%	.	-14%	.
CC1(c2ccc3ccccc3c2)NC(=O)N(CC(=O)N2CCC(C(N)=O)CC2)C1=O (centres undefined)	.	-10%	0%[0.505 µM]	2%	.
CN(C)c1cccc(NC(=O)C2(C)CC2(Cl)Cl)c1 (centres undefined)	2%	-1%	3%	5%	4%
CCn1ncc(CN2CCCC(C(=O)Nc3cccc(-c4cc5ccccc5[nH]4)c3)C2)c1C (centres undefined)	-15%	?	9%	21µM*	-13%
CC1C(=O)N(Cc2ccccc2F)c2ccccc2N1C(=O)c1c(F)cccc1F (centres undefined)	-8%	18µM*	.	18µM*	-2%
CCOC(=O)CSc1ccc(-c2nc3cc(C)c(C)cc3[nH]2)cn1	18µM*	?	3%	?	?
CC(C)N1CCN(Cc2ccsc2)CC1CCO (centres undefined)	1%	-4%	-8%	-6%	0%
O=[N+]([O-])c1cccc(S(=O)(=O)c2cccc([N+](=O)[O-])c2)c1	-4%	4%	5%	6%	16%

Compound activity deposited in PubChem by National Center for Advancing Translational Sciences (NCATS).
